# Changes are numbered by the printed parent chain; changes in the protein carry UniProt numbers. The full ranking holds about 16,000 sequences; the median of “ka relative to ugcaugu” is about 0.0091, and the highest 2% start at about 0.032. The full list was thinned out, with the highest values kept by preference.
# T1: RBFOX1 RRM (Homo sapiens, UniProt Q9NWB1 109-208)
# T1 sequence: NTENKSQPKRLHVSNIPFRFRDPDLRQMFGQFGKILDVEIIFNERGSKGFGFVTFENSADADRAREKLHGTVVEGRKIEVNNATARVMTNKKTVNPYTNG
# B1: UAAAUCG (DNA:RNA)
# RNA: GGGAGACCGGAAUUCAGAUUGUCCUAAAUCGUUAAAUCCCGUCGUAGCCACCA
# DNA 1: CAATCTGAATTCCGGTCTCCC
# DNA 2: TGGTGGCTACGACGGGATT
# B2: GAAAAGU (DNA:RNA)
# RNA: B1 RNA with U25G, U29A, C30G, G31U
# DNA 1: CAATCTGAATTCCGGTCTCCC
# DNA 2: TGGTGGCTACGACGGGATT
# B3: AGAAACC (DNA:RNA)
# RNA: B1 RNA with U25A, A26G, U29A, G31C
# DNA 1: CAATCTGAATTCCGGTCTCCC
# DNA 2: TGGTGGCTACGACGGGATT
# B4: CUCAAUG (DNA:RNA)
# RNA: B1 RNA with U25C, A26U, A27C, U29A, C30U
# DNA 1: CAATCTGAATTCCGGTCTCCC
# DNA 2: TGGTGGCTACGACGGGATT
# B5: CGCGAUA (DNA:RNA)
# RNA: GGGAGACCGGAAUUCAGAUUGUCCCGCGAUAUUAAAUCCCGUCGUAGCCACCA
# DNA 1: CAATCTGAATTCCGGTCTCCC
# DNA 2: TGGTGGCTACGACGGGATT
# B6: ACCAGGG (DNA:RNA)
# RNA: B1 RNA with U25A, A26C, A27C, U29G, C30G
# DNA 1: CAATCTGAATTCCGGTCTCCC
# DNA 2: TGGTGGCTACGACGGGATT
# B7: GUCCCCC (DNA:RNA)
# RNA: B5 RNA with C25G, G26U, G28C, A29C, U30C, A31C
# DNA 1: CAATCTGAATTCCGGTCTCCC
# DNA 2: TGGTGGCTACGACGGGATT
# B8: ACUCCAA (DNA:RNA)
# RNA: B5 RNA with C25A, G26C, C27U, G28C, A29C, U30A
# DNA 1: CAATCTGAATTCCGGTCTCCC
# DNA 2: TGGTGGCTACGACGGGATT
# B9: ACCAGAU (DNA:RNA)
# RNA: B5 RNA with C25A, G26C, G28A, A29G, U30A, A31U
# DNA 1: CAATCTGAATTCCGGTCTCCC
# DNA 2: TGGTGGCTACGACGGGATT
# B10: AAGCGUC (DNA:RNA)
# RNA: B5 RNA with C25A, G26A, C27G, G28C, A29G, A31C
# DNA 1: CAATCTGAATTCCGGTCTCCC
# DNA 2: TGGTGGCTACGACGGGATT
# B11: CAUGGGA (DNA:RNA)
# RNA: B5 RNA with G26A, C27U, A29G, U30G
# DNA 1: CAATCTGAATTCCGGTCTCCC
# DNA 2: TGGTGGCTACGACGGGATT
# B12: UUGUCCG (DNA:RNA)
# RNA: B1 RNA with A26U, A27G, A28U, U29C
# DNA 1: CAATCTGAATTCCGGTCTCCC
# DNA 2: TGGTGGCTACGACGGGATT
# B13: GUCGGCC (DNA:RNA)
# RNA: B5 RNA with C25G, G26U, A29G, U30C, A31C
# DNA 1: CAATCTGAATTCCGGTCTCCC
# DNA 2: TGGTGGCTACGACGGGATT
# B14: GUGGUCC (DNA:RNA)
# RNA: B1 RNA with U25G, A26U, A27G, A28G, G31C
# DNA 1: CAATCTGAATTCCGGTCTCCC
# DNA 2: TGGTGGCTACGACGGGATT
# B15: GGCCUUG (DNA:RNA)
# RNA: B5 RNA with C25G, G28C, A29U, A31G
# DNA 1: CAATCTGAATTCCGGTCTCCC
# DNA 2: TGGTGGCTACGACGGGATT
# B16: UUGGUCC (DNA:RNA)
# RNA: B1 RNA with A26U, A27G, A28G, G31C
# DNA 1: CAATCTGAATTCCGGTCTCCC
# DNA 2: TGGTGGCTACGACGGGATT
# B17: UUGUUGG (DNA:RNA)
# RNA: B1 RNA with A26U, A27G, A28U, C30G
# DNA 1: CAATCTGAATTCCGGTCTCCC
# DNA 2: TGGTGGCTACGACGGGATT
# B18: UUGGUUG (DNA:RNA)
# RNA: B1 RNA with A26U, A27G, A28G, C30U
# DNA 1: CAATCTGAATTCCGGTCTCCC
# DNA 2: TGGTGGCTACGACGGGATT
# B19: UUGGUCG (DNA:RNA)
# RNA: B1 RNA with A26U, A27G, A28G
# DNA 1: CAATCTGAATTCCGGTCTCCC
# DNA 2: TGGTGGCTACGACGGGATT
# B20: UUGUUCG (DNA:RNA)
# RNA: B1 RNA with A26U, A27G, A28U
# DNA 1: CAATCTGAATTCCGGTCTCCC
# DNA 2: TGGTGGCTACGACGGGATT
# B21: GUCCUUG (DNA:RNA)
# RNA: B5 RNA with C25G, G26U, G28C, A29U, A31G
# DNA 1: CAATCTGAATTCCGGTCTCCC
# DNA 2: TGGTGGCTACGACGGGATT
# B22: UCCUUGG (DNA:RNA)
# RNA: B1 RNA with A26C, A27C, A28U, C30G
# DNA 1: CAATCTGAATTCCGGTCTCCC
# DNA 2: TGGTGGCTACGACGGGATT
# B23: GGCGGCC (DNA:RNA)
# RNA: B5 RNA with C25G, A29G, U30C, A31C
# DNA 1: CAATCTGAATTCCGGTCTCCC
# DNA 2: TGGTGGCTACGACGGGATT
# Target: T1, RBFOX1 RRM
# Experiment: EMSA; HiTS-Eq, 1 nM pool, 10 min; buffer printed only for the single-RNA assays: 10 mM Tris pH 7.5, 150 mM NaCl, 3.4 mM EDTA, 0.001% NP-40, 30 C
# Details: tags: His6 N-terminal (pET28a); label: 5' 32P
# Outline: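 Purified RbFox RRM (wild type or mutant) was equilibrated for 10 min in 50 µL with 1 nM of a 5′-radiolabelled pool of RNA with 7 randomized nucleotides, its flanks annealed to DNA oligonucleotides, across increasing protein concentrations. Free RNA was separated by 8% native PAGE, excised, reverse-transcribed, PCR-barcoded and sequenced on an Illumina HiSeq 2500. Relative association constants came from read-count changes of each variant against the control reaction, normalised to the cognate motif.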
row,Binder,binding signal
1,B1,0.00678 KA relative to UGCAUGU
2,B2,0.00662 KA relative to UGCAUGU
3,B3,0.00391 KA relative to UGCAUGU
4,B4,0.00378 KA relative to UGCAUGU
5,B5,0.00807 KA relative to UGCAUGU
6,B6,0.00782 KA relative to UGCAUGU
7,B7,0.0163 KA relative to UGCAUGU
8,B8,0.000959 KA relative to UGCAUGU
9,B9,0.00102 KA relative to UGCAUGU
10,B10,0.00965 KA relative to UGCAUGU
11,B11,0.00261 KA relative to UGCAUGU
12,B12,0.0163 KA relative to UGCAUGU
13,B13,0.0169 KA relative to UGCAUGU
14,B14,0.0226 KA relative to UGCAUGU
15,B15,0.0328 KA relative to UGCAUGU
16,B16,0.0262 KA relative to UGCAUGU
17,B17,0.0248 KA relative to UGCAUGU
18,B18,0.0398 KA relative to UGCAUGU
19,B19,0.0376 KA relative to UGCAUGU
20,B20,0.0364 KA relative to UGCAUGU
21,B21,0.0114 KA relative to UGCAUGU
22,B22,0.0132 KA relative to UGCAUGU
23,B23,0.0183 KA relative to UGCAUGU

# From article PMC9911399, “Two distinct binding modes provide the RNA-binding protein RbFox with extraordinary sequence specificity”
